About 79,000 compounds went through this panel and 15% of them were active in at least one assay; those are over-represented in the sample as a whole. Cut-off read from the data, not from the text of the source: active = growth inhibition above about 70%; inactive = the rest.
Tests used:
[1] = NCI Yeast Anticancer Drug Screen. Data for the rad50 strain (AID 155);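 note: 0% = growth of vehicle-only cultures of the same strain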; settings: S. cerevisiae rad50 strain growth inhibition; at 50.0 µM; active compounds read high
Method in brief: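 Vehicle-treated cultures provide the reference for the growth inhibition reported for compound-exposed, repair-deficient yeast.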

[2] = NCI Yeast Anticancer Drug Screen. Data for the mec2-1 strain (AID 157); settings: S. cerevisiae mec2-1 strain, at 50.0 µM, active compounds read high
Method in brief: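 Vehicle-treated cultures served as reference for growth inhibition of compound-exposed mec2-1 yeast.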

[3] = NCI Yeast Anticancer Drug Screen. Data for the sgs1 mgt1 strain (AID 161);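 note: 0% = growth of cultures given vehicle only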; settings: S. cerevisiae sgs1 mgt1 strain, at 50.0 µM, active compounds read high
Method in brief: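 Genetically altered yeast, compound exposure, growth inhibition relative to vehicle.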

[4] = NCI Yeast Anticancer Drug Screen. Data for the cln2 rad14 strain (AID 165);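 note: 0% = growth equal to vehicle treated cultures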; settings: S. cerevisiae cln2 rad14 strain, at 50.0 µM, active compounds read high
Method in brief: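 Each compound was tested on cln2 rad14 yeast. Inhibition of growth was calculated against vehicle-exposed controls.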

[5] = NCI Yeast Anticancer Drug Screen. Data for the bub3 strain (AID 167); settings: S. cerevisiae bub3 mutant strain, at 50.0 µM, active compounds read high
Method in brief: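 Mutant yeast screening strain plus compound; vehicle-treated cultures serve as the 0% inhibition reference.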

[6] = NCI Yeast Anticancer Drug Screen. Data for the mlh1 rad18 strain (AID 175); settings: S. cerevisiae mlh1 rad18 strain growth inhibition; at 50.0 µM; active compounds read high
Method in brief: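 Vehicle-treated cultures served as the reference for growth inhibition in a yeast strain carrying DNA damage repair alterations exposed to each compound.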

Measured: growth inhibition

OC1(c2ccccc2)CC2C=CC1C2 (configuration not stated)
inactive: [1] -5.9% | [2] 8.2% | [3] 8.05% | [4] 17.2% | [5] 15.3% | [6] 5.15%

CN(C)c1ccc(C2(c3ccc(N(C)C)cc3)NNC(=O)c3cc(N(C)C)ccc32)cc1
inactive: [1] 21.4% | [2] 5% | [3] 13.2% | [4] 16.8% | [5] -3.15% | [6] 1.8%

OCC1OC(n2cc(I)c3c(Cl)ncnc32)C(O)C1O (configuration not stated)
inactive: [1] 0.7% | [2] -15.4% | [3] -4.05% | [4] -36.8% | [5] 1.6% | [6] 3.95%

O=C(NNC(=O)c1ccc2ccccc2n1)c1ccc2ccccc2n1
inactive: [1] 5.2% | [2] 2.45% | [3] 12.3% | [4] 9.8% | [5] 0.2% | [6] 16.6%

N#C/C(=C\c1ccccc1Cl)C(=O)c1ccccc1
inactive: [1] 11.4% | [2] 11.8% | [3] -5.9% | [4] 9.9% | [5] 18.9% | [6] 32.4%

CC(=O)Oc1cccn2c(C(=O)C(=O)c3ccc4c(OC(C)=O)cccn34)ccc12
inactive: [1] 5.15% | [2] 1.8% | [3] -12.9% | [4] -0.55% | [5] -4.85% | [6] 14.7%

COc1ccc(NC2=CC(=O)C(=O)c3ccccc32)nn1
inactive: [1] -4% | [2] 4.8% | [3] -19.8% | [4] -34.8% | [5] -1.65% | [6] -16%

COc1cc(NS(C)(=O)=O)ccc1Nc1c2ccccc2nc2c1[nH]c1ccc(NC3OC(CO)C(O)C(O)C3O)cc12 (configuration not stated)
inactive: [1] 53.8% | [2] -4.9% | [3] 3.35% | [4] 0.2% | [5] -26.3% | [6] -27.6%

CC(=O)Nc1ccc(C2C(C(=O)Nc3ccccc3)=C(C)NC(C)=C2C(=O)Nc2ccccc2)cc1
inactive: [1] 17.1% | [2] -2.6% | [3] 12.7% | [4] 11.2% | [5] 32.5% | [6] -2.2%

Cc1nc(-c2cc3c(ccc4ccccc43)oc2=O)cs1
inactive: [1] 21.5% | [2] -8.85% | [3] -4.45% | [4] 25.8% | [5] -4.4% | [6] -21.5%

O=c1[nH]c(Sc2ccccc2)nc2ccccc12
inactive: [1] 15.7% | [2] 9.45% | [3] 13.1% | [4] -58.1% | [5] 18.2% | [6] 7.25%

Cc1ccc(=O)n(Cc2ccccc2)n1
inactive: [1] -8.25% | [2] -31.9% | [3] -11.8% | [4] 21.1% | [5] -12.2% | [6] 2.75%

CCN(CC)C(=O)Cn1c2c(c3ccccc31)CCCC2
inactive: [1] 33.4% | [2] -30.4% | [3] 2.2% | [4] 1.15% | [5] -2.6% | [6] -11.9%

CCC(CC)C(=O)O
inactive: [1] -11.2% | [2] -3.5% | [3] -34.4% | [4] -22.5% | [5] 7.85% | [6] -34.8%

CN(C)CCC(OC(=O)c1ccccc1Cl)c1ccccc1 (configuration not stated)
inactive: [1] -6.9% | [2] 10.1% | [3] 13.7% | [4] 17.2% | [5] 8.75% | [6] 13.1%

Cc1ccc(C(=O)c2ccccc2)cc1
inactive: [1] 26.1% | [2] 23.5% | [3] -11.8% | [4] -8.75% | [5] -0.6% | [6] -1.7%

COc1ccc(Nc2nc3ccccc3nc2C(=O)O)cc1OC
inactive: [1] -23.9% | [2] 12.1% | [3] -9.6% | [4] 6.15% | [5] 26.1% | [6] -33.8%

CC(=O)Nc1cccc(Cc2cccc(NC(C)=O)c2)c1
inactive: [1] 2.75% | [2] -13.3% | [3] -11.9% | [4] -43.4% | [5] -5.1% | [6] -11.6%

Nc1ccc(-c2ccccc2)cc1[N+](=O)[O-]
inactive: [1] 33.2% | [2] -8.85% | [3] 16.1% | [4] -23.2% | [5] 21.1% | [6] 8.8%

COc1ccc(/C=N/NC(=O)c2ccccc2NC(=O)c2ccccc2Cl)cc1
inactive: [1] 17.4% | [2] -25.1% | [3] 29.1% | [4] -13.7% | [5] 7.25% | [6] 24.7%

CN(Cc1ccccc1)C(=O)c1ccc(Cl)cc1
inactive: [1] -1.35% | [2] 3.75% | [3] 6.25% | [4] 0.6% | [5] 1.25% | [6] -0.1%

CC(=O)CC(C)(C)S(=O)(=O)Cc1ccccc1
inactive: [1] -3.4% | [2] 11.2% | [3] 6.9% | [4] -5.85% | [5] 19.4% | [6] 6.3%

O=P(O)(O)c1ccc(I)cc1
inactive: [1] 10.5% | [2] -30.6% | [3] -12.4% | [4] 0.75% | [5] -20.3% | [6] -5.9%

NC(=S)N/N=C/c1cc(=O)c2cc(Cl)ccc2o1
inactive: [1] -0.05% | [2] 11.8% | [3] 42.3% | [4] 45.8% | [5] 7.95% | [6] 55%

O=c1cc(CSc2ncnc3nc[nH]c23)occ1O
inactive: [1] -11.3% | [2] -4.4% | [3] -2.1% | [4] 2.55% | [5] 11.8% | [6] 4.2%

OCCc1c[nH]c2ccccc12
inactive: [1] -18.7% | [2] -16.2% | [3] 10.5% | [4] -17.3% | [5] -1.85% | [6] 11.8%

CCOC(=O)N1CC2CCc3c(ccc4ccccc34)N2C1=O (configuration not stated)
inactive: [1] -2.35% | [2] 10.5% | [3] -4.5% | [4] -3.6% | [5] 7.4% | [6] 14.2%

N#CC(NCc1cccc(CNC(C#N)c2ccccc2)c1)c1ccccc1 (configuration not stated)
inactive: [1] -4.8% | [2] 8.4% | [3] -28.1% | [4] -16.4% | [5] -28.7% | [6] -19.8%

Cc1cccc(C(C#N)c2ccc(N)cc2)c1 (configuration not stated)
inactive: [1] -35.2% | [2] -61% | [3] -4.65% | [4] 11.7% | [5] -46% | [6] -18.4%

CCOCc1cc(Cc2cc(COCC)c3cccnc3c2O)c(O)c2ncccc12
inactive: [1] 55.7% | [2] 16.7% | [3] 39.6% | [4] 10.2% | [5] 0.45% | [6] 16.2%

C=C1C(=O)C[C@@H]2CC(C)(C)C[C@]12CC(=O)O
inactive: [1] -11.1% | [2] -41.5% | [3] -1.65% | [4] -7.05% | [5] -9.15% | [6] -17.1%

COc1ccc2cc(C(=O)O)ccc2c1OC
inactive: [1] 1.05% | [2] 1.7% | [3] 27% | [4] 25.1% | [5] -6.3% | [6] -3.85%

NS(=O)(=O)c1ccccc1
inactive: [1] 25.2% | [2] 18.9% | [3] 7.95% | [4] -28.4% | [5] 12.4% | [6] 15.4%

Cn1c([N+](=O)[O-])cnc1/C=C1\CCc2cc(OCCN3CCCC3)ccc2C1=O
inactive: [1] 30.4% | [2] 24.3% | [3] 36.4% | [4] 21.6% | [5] -2% | [6] 38.3%

COc1cc2c(cc1OC)C(c1ccccc1)ON(C)CC2 (configuration not stated)
inactive: [1] -4.15% | [2] -1.7% | [3] -3.35% | [4] -13.4% | [5] 1.45% | [6] 1.35%

CC1(C)CCCC/C1=N\NC(N)=O
inactive: [1] -12.6% | [2] -20.4% | [3] -8% | [4] -6.15% | [5] -9.6% | [6] -14.8%

COc1ccc2c(c1)C(N)CC2=O (configuration not stated)
inactive: [1] 14% | [2] 7.7% | [3] 0.75% | [4] 8.75% | [5] 1.75% | [6] -12.9%

CCOC(=O)C(=[N+]=[N-])C(=O)c1ccc(OS(C)(=O)=O)c(OS(C)(=O)=O)c1
inactive: [1] 7.8% | [2] -1.05% | [3] 13% | [4] 22.3% | [5] -0.2% | [6] 11.9%

Cc1cc(C)c(-c2cc(C(O)C3OC4OC(C)(C)OC4C3O)on2)c(C)c1 (configuration not stated)
inactive: [1] 15.3% | [2] -0.9% | [3] -1.3% | [4] 9.25% | [5] 0.8% | [6] 0.3%

S=C1NCCN1c1ccc(Cl)cc1
inactive: [1] -16.4% | [2] -16.1% | [3] -20.4% | [4] -21.8% | [5] -30.5% | [6] 5.55%

C[C@H]1CCC2C(OC(=O)[C@@H]2CN(C)C)[C@]2(C)C(=O)C=CC12O (some centres not stated)
inactive: [1] -24.5% | [2] -31.4% | [3] -10.3% | [4] 17.4% | [5] -6.95% | [6] -36%

N#C/C(=C(/Cc1ccc(F)cc1)NP(=O)(c1ccccc1)c1ccccc1)c1ccc(F)cc1
inactive: [1] 10.9% | [2] -3.7% | [3] -10.4% | [4] 0.8% | [5] 2.6% | [6] -2.35%
